Source: ChEMBL document CHEMBL4513141, “CO-ADD screening of NIH (USA) - Clinical Collection” (2021)
Potency and affinity values are given separately.

What was measured:
[1] = test system: Staphylococcus aureus; conditions: Concentration 20 uM; ASSAY_TEST Inhibition of Bacterial Growth; detection method Absorption (OD600); MEDIA CAMHB; plate type 384well; NBS; CORNING #3640; time 18 hr
[2] = test system: Escherichia coli; conditions: Concentration 20 uM; ASSAY_TEST Inhibition of Bacterial Growth; detection method Absorption (OD600); MEDIA CAMHB; plate type 384well; NBS; CORNING #3640; time 18 hr

| Structure (SMILES) | Inhibition [1] | Inhibition [2] |
| --- | --- | --- |
| CN1CC(=O)N2[C@H](c3ccc4c(c3)OCO4)c3[nH]c4ccccc4c3C[C@@H]2C1=O | 6.36% | 0.57% |
| Nc1nc(N)c2nc(-c3ccccc3)c(N)nc2n1 | -4.86% | 10.99% |
| CC(C)(C)C(O)/C=C/c1ccc2c(c1)OCO2 (configuration not stated) [STIRIPENTOL] | 0.92% | 6.07% |
| CC[N+](C)(CC)CCOC(=O)C(O)(c1ccccc1)C1CCCCC1.[Br-] (configuration not stated) [OXYPHENONIUM BROMIDE] | 12.65% | 3.27% |
| COc1ccc(OC)c(C(O)CNC(=O)CN)c1.Cl (configuration not stated) [MIDODRINE HYDROCHLORIDE] | 15.42% | 4.77% |
| CC1=C(CC(=O)O)c2cc(F)ccc2/C1=C\c1ccc([S+](C)[O-])cc1 (configuration not stated) | 2.19% | 3.68% |
| CC(C)NCC(O)COc1ccc(CCOCC2CC2)cc1.Cl (configuration not stated) [BETAXOLOL HYDROCHLORIDE] | 7.41% | 0.81% |
| COc1ccc(Cl)cc1C(=O)NCCc1ccc(S(=O)(=O)NC(=O)NC2CCCCC2)cc1 [GLYBURIDE] | -3.01% | -12.57% |
| O=C1N=C([O-])NC1(c1ccccc1)c1ccccc1.[Na+] [PHENYTOIN SODIUM] | 10.31% | 2.45% |
| CC(=O)OCC(=O)[C@@]1(O)CC[C@H]2[C@@H]3CCC4=CC(=O)C=C[C@]4(C)[C@H]3[C@@H](O)C[C@@]21C [PREDNISOLONE ACETATE] | 11.59% | 1.81% |
| CC(=CCC1=C(C)C(=O)c2ccccc2C1=O)CCCC(C)CCCC(C)CCCC(C)C (configuration not stated) | 7.33% | 5.45% |
| Cc1onc(-c2ccccc2)c1-c1ccc(S(N)(=O)=O)cc1 [VALDECOXIB] | 10.74% | 4.49% |
| CC(c1cc2ccccc2s1)N(O)C(N)=O (configuration not stated) [ZILEUTON] | -21.42% | 6.17% |
| Cl.O=C(NCC1CCCCN1)c1cc(OCC(F)(F)F)ccc1OCC(F)(F)F (configuration not stated) | 10.41% | -6.42% |
| CN1CCN(c2nc3cc(C(F)(F)F)ccc3n3cccc23)CC1.O=C(O)/C=C\C(=O)O.O=C(O)/C=C\C(=O)O | 3.37% | 4.75% |
| O=C(O[C@H]1[C@H](Oc2ccccc2COC(=O)C2(O)C=CCCC2=O)O[C@H](CO)[C@@H](O)[C@@H]1O)c1ccccc1 (some centres not stated) [TREMULACIN] | 15.86% | 0.23% |
| O=[N+]([O-])c1cccc2cn[nH]c12 [7-NITROINDAZOLE] | 16.98% | 6.38% |
| NS(=O)(=O)c1cc2c(cc1Cl)N=CNS2(=O)=O [CHLOROTHIAZIDE] | 7.87% | -2.82% |
| COc1ccccc1OCC(O)COC(N)=O (configuration not stated) [METHOCARBAMOL] | 12.79% | -0.64% |
| CCCOc1ccc(C(=O)OCCN(CC)CC)cc1N.Cl [PROPARACAINE HYDROCHLORIDE] | -1.38% | 2.71% |
| CCCCN1CCCC1CNC(=O)c1cc(C#N)c2ccccc2c1OC (configuration not stated) [NAFADOTRIDE] | 6.62% | 2.47% |

| Structure (SMILES) | Inhibition [1] | Inhibition [2] |
| --- | --- | --- |
| Cc1ccc(S(=O)(=O)NC(=O)NN2CCCCCC2)cc1 [TOLAZAMIDE] | 2.29% | -1.66% |
| CSc1ccc2c(c1)N(CCC1CCCCN1C)c1ccccc1S2.Cl (configuration not stated) [THIORIDAZINE HYDROCHLORIDE] | 2.86% | 7.48% |
| CN1C(=O)CC[C@H]1c1cccnc1 [COTININE] | -20.45% | 7.12% |
| Clc1ccc2c(c1)C(N1CCNCC1)=Nc1ccccc1O2 [AMOXAPINE] | 3.79% | 7% |
| CN(CCOc1ccc(NS(C)(=O)=O)cc1)CCc1ccc(NS(C)(=O)=O)cc1 [DOFETILIDE] | 11.97% | 6.72% |
| OC[C@H]1O[C@@H](Oc2cc(O)cc(/C=C/c3ccc(O)cc3)c2)[C@H](O)[C@@H](O)[C@@H]1O [PICEID] | 5.5% | 8.13% |
| CN(CCO)CC(O)Cn1cnc2c1c(=O)n(C)c(=O)n2C.O=C(O)c1cccnc1 (configuration not stated) [XANTHINOL NIACINATE] | 15.77% | -0.5% |
| CNCCCN1c2ccccc2CCc2ccccc21.Cl [DESIPRAMINE HYDROCHLORIDE] | 7.54% | -0.24% |
| CN(C)c1nc(N(C)C)nc(N(C)C)n1 [ALTRETAMINE] | 15.78% | -2.16% |
| CCC1(c2ccccc2)C(=O)NCNC1=O [PRIMIDONE] | 13.4% | 3.86% |
| NNC(=O)c1ccncc1 [ISONIAZID] | 8.75% | 0.87% |
| CC(=O)O.CNC(=N)NCCC[C@H](N)C(=O)O [TILARGININE ACETATE] | -13.73% | 6.22% |
| CN(C)CCCN1c2ccccc2CCc2ccccc21.Cl [IMIPRAMINE HYDROCHLORIDE] | 8.95% | -1.44% |
| O=c1c(-c2ccccc2)c1-c1ccccc1 [DIPHENCYPRONE] | -9.91% | 6.71% |
| CC[C@]1(O)C[C@@H]2CN(CCc3c([nH]c4ccccc34)[C@@](C(=O)OC)(c3cc4c(cc3OC)N(C=O)[C@H]3[C@@](O)(C(=O)OC)[C@H](OC(C)=O)[C@]5(CC)C=CCN6CC[C@]43[C@@H]65)C2)C1.O=S(=O)(O)O | 14.29% | -3.68% |
| CCCCNC(=O)NS(=O)(=O)c1ccc(C)cc1 [TOLBUTAMIDE] | 4.92% | 0.97% |
| CCN1CCC[C@H]1CNC(=O)c1cc(S(N)(=O)=O)ccc1OC [LEVOSULPIRIDE] | 7.78% | 3.44% |
| CCCN1CCCC[C@H]1C(=O)Nc1c(C)cccc1C.Cl [ROPIVACAINE HYDROCHLORIDE] | 13.36% | 1.04% |
| CCN(CC)CC1CCCCN1CC(=O)N1c2ccccc2C(=O)Nc2cccnc21 (configuration not stated) [OTENZEPAD] | 7.92% | 5.55% |
| CC(C)(C)NC[C@H](O)COc1nsnc1N1CCOCC1.O=C(O)/C=C\C(=O)O [TIMOLOL MALEATE] | 2.99% | 1.71% |
| CCOC(=O)C1(CCCCCCOc2ccc(Cl)cc2)CO1 (stereo not drawn) [rac-ETOMOXIR] | 3.7% | -5.87% |

| Structure (SMILES) | Inhibition [1] | Inhibition [2] |
| --- | --- | --- |
| CCCc1c(OCCCCc2nnn[nH]2)ccc(C(C)=O)c1O [TOMELUKAST] | 5.76% | 7.84% |
| CC(=O)O[C@]1(C(C)=O)CC[C@H]2[C@@H]3C=C(C)C4=CC(=O)CC[C@]4(C)[C@H]3CC[C@@]21C [MEGESTROL ACETATE] | 14.19% | 0.92% |
| OCCN1CCN(CCCN2c3ccccc3Sc3ccc(Cl)cc32)CC1 [PERPHENAZINE] | 23.21% | 4.38% |
| Cc1ccc(-c2cc(C(F)(F)F)nn2-c2ccc(S(N)(=O)=O)cc2)cc1 [CELECOXIB] | 5.39% | 6.38% |
| O=C(NCCN1CCOCC1)c1ccc(Cl)cc1 [MOCLOBEMIDE] | 3.95% | 0.74% |
| CC(=O)O[C@@]12CO[C@@H]1C[C@H](O)[C@@]1(C)C(=O)[C@H](O)C3=C(C)[C@@H](OC(=O)[C@H](O)[C@@H](NC(=O)OC(C)(C)C)c4ccccc4)C[C@](O)([C@@H](OC(=O)c4ccccc4)[C@H]21)C3(C)C | 10.2% | 3.46% |
| Nc1nc(Cl)nc2c1ncn2[C@@H]1O[C@H](CO)[C@@H](O)[C@H]1O | -10.52% | 3.01% |
| CC(C(O)c1ccc(O)cc1)N1CCC(Cc2ccccc2)CC1.O.O=C(O)C(O)C(O)C(=O)O (configuration not stated) | 9.87% | -1.84% |
| COc1ccc(-c2cc(=O)c3c(OC)c(OC)c(OC)c(OC)c3o2)cc1OC [NOBILETIN] | 13.24% | -1.7% |
| CCC(=O)OCC(=O)[C@@]1(OC(=O)CC)[C@@H](C)C[C@H]2[C@@H]3CCC4=CC(=O)C=C[C@]4(C)[C@@]3(Cl)[C@@H](O)C[C@@]21C [BECLOMETHASONE DIPROPIONATE] | 4.92% | -8.75% |
| O=C1c2c(O)cc(O)cc2O[C@H](c2ccc(O)c(O)c2)[C@H]1O [(+)-TAXIFOLIN] | 8.9% | -0.85% |
| CC(C)(C#N)c1cc(Cn2cncn2)cc(C(C)(C)C#N)c1 [ANASTROZOLE] | -10.48% | 4.02% |
| Cl.O.c1cnc(N2CCN(Cc3ccc4c(c3)OCO4)CC2)nc1 | 13.21% | -1.86% |
| CN1CCN(C2=Nc3cc(F)ccc3Cc3ccccc32)CC1 [FLUPERLAPINE] | 14.37% | 3.9% |
| Cc1cc2c(s1)Nc1ccccc1N=C2N1CCN(C)CC1 [OLANZAPINE] | 9.67% | 0.45% |
| CCCCC(=O)O[C@H]1CC[C@H]2[C@@H]3CCc4cc(O)ccc4[C@H]3CC[C@]12C [ESTRADIOL VALERATE] | 3.82% | 3.72% |
| CN1CCN(CCCN2c3ccccc3Sc3ccc(Cl)cc32)CC1.O=C(O)/C=C\C(=O)O.O=C(O)/C=C\C(=O)O [PROCHLORPERAZINE MALEATE] | 13.38% | 1.77% |
| CCOC(=O)O[C@]1(C(=O)OCCl)CC[C@H]2[C@@H]3CCC4=CC(=O)C=C[C@]4(C)[C@H]3[C@@H](O)C[C@@]21C [LOTEPREDNOL ETABONATE] | -21.62% | 4.07% |
| Cl.O=c1n(CCCN2CCN(c3cccc(Cl)c3)CC2)nc2ccccn12 [TRAZODONE HYDROCHLORIDE] | 11.44% | 0.18% |
